Results filed as inconclusive are left out. Entries that show only a call come without a potency. Active and inactive are the calls of the source. Calls come from the whole dose curve.
test: qHTS for Inhibitors of the Functional Ribonucleoprotein Complex (vRNP) of Lymphocytic Choriomeningitis Arenaviruses (LCMV): Viability assay - Alamar blue signal for LCMV Confirmatory Screen; conditions: LCMV vRNP confirmatory screen cells; series mostly up to 53.9 µM

Row | Structure (SMILES) | Potency
1 | Cc1cc2c(C(C)C)c(O)c(O)c(C=O)c2c(O)c1-c1c(C)cc2c(C(C)C)c(O)c(O)c(C=O)c2c1O | 27.3 µM (active)
2 | FC(F)(F)c1ccc(C=Cc2nc(COc3ccc(CCCCn4ccnn4)cc3)co2)cc1 | inactive
3 | CC1OC(=O)[C@@H](C(C)C)NC(=O)C(C(C)C)OC(=O)[C@H](C(C)C)NC(=O)C(C)OC(=O)[C@@H](C(C)C)NC(=O)C(C(C)C)OC(=O)[C@H](C(C)C)NC(=O)C(C)OC(=O)[C@@H](C(C)C)NC(=O)C(C(C)C)OC(=O)[C@H](C(C)C)NC1=O (stereo not given in full) | 0.611 µM (active)
4 | CCCCCN=C(N)N/N=C/c1c[nH]c2ccc(OC)cc12 | 9.68 µM (active)
5 | Cc1ccc2c(c1)C1CN(C)CCC1N2 (stereo not given) | inactive
6 | Cc1ncc([N+](=O)[O-])n1CC(C)O (stereo not given) | inactive
7 | Fc1ccc(CNc2ncnc3ccc(F)cc23)cc1 | inactive
8 | CNCCCC1c2ccccc2C=Cc2ccccc21 | 27.3 µM (active)
9 | CCC[C@H](N[C@@H](C)C(=O)N1[C@@H]2CCCC[C@H]2C[C@H]1C(=O)O)C(=O)OCC | inactive
10 | Cc1ccccc1-n1c(Cn2nc(-c3cccc(O)c3)c3c(N)ncnc32)nc2cccc(C)c2c1=O | inactive
11 | O=C1Cc2cc(CCN3CCN(c4nsc5ccccc45)CC3)c(Cl)cc2N1 | inactive
12 | COc1ccc2c(c1OC)CN1CCc3cc4c(cc3C1C2)OCO4 (stereo not given) | inactive
13 | CCOC(=O)OCC/C(SC(=O)OCC)=C(\C)N(C=O)Cc1cnc(C)nc1N | inactive
14 | CCCCC/C(C=O)=C\c1ccccc1 | inactive
15 | CCc1cncnc1N1CCN(Cc2nc3ccc(C(F)(F)F)cc3[nH]2)CC1 | 35.2 µM (active)
16 | COc1cc2c(cc1OC)CC(=O)N(CCCN(C)C[C@H]1Cc3cc(OC)c(OC)cc31)CC2 | inactive
17 | CCCCCC[C@H]1C(=O)O[C@H](C)[C@H](NC(=O)c2cccc(NC=O)c2O)C(=O)O[C@@H](C)[C@@H]1OC(=O)CC(C)C | inactive
18 | Cc1cccc(-c2[nH]c(C(C)(C)C)nc2-c2ccc3c(c2)OCO3)n1 | 4.32 µM (active)
19 | C=C1CC[C@@H]2[C@](C)(CO)[C@H](O)CC[C@@]2(C)[C@@H]1/C=C/C1=CCOC1=O | inactive
20 | Cn1cc(-c2ccncc2)c(-c2ccc(OCc3ccc4ccccc4n3)cc2)n1 | 38.5 µM (active)
21 | CCN(CC)C(=O)N[C@@H]1C=C2c3cccc4[nH]cc(c34)C[C@@H]2N(C)C1 | inactive
22 | CC(O)(P(=O)(O)O)P(=O)(O)O | inactive
23 | O=c1[nH]c2ccccc2n1C1CCN(CCCC(c2ccc(F)cc2)c2ccc(F)cc2)CC1 | inactive
24 | CCC(c1ccc(O)cc1)C(CC)c1ccc(O)cc1 (stereo not given) | inactive
25 | NC(=O)N/N=C/c1ccc([N+](=O)[O-])o1 | inactive
